Measured values reported in PubChem BioAssay AID1159580 (chemical genetic matrix, 2015).
Values joined by “and” are separate entries in the source; they are usually repeats but may differ in a detail not shown here. Equal entries are not always repeated. The whole screen tested about 5,500 compounds, of which about 2,000 (36%) were called active. Inconclusive results (about 18%) are left out. No stated cut-off is given here; in the data, active means normalized growth mostly below about 0.91 (no sharp cut-off); inconclusive means no clear call, values can overlap the other calls; inactive means mostly above about 0.92. This is one part of the list.

Experiment: chemical genetic growth profiling, strain panel (AID 1159580);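 further: tested at 20 µM; growth read once vehicle control cultures reached saturation at 30 °C; 1 = growth at the plate median or of vehicle wells; lower values mean less growth of the strain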
Conditions: S. cerevisiae deletion strains, growth OD

Measured: normalized growth

C=CC(C1=CC(=O)C=CC1=O)c1ccccc1 (stereo unspecified)
inactive: locus YAL021C, strain ccr4, hits give low values 1.01 | locus YAL026C, strain drs2, hits give low values 0.983 | locus YAL030W, strain snc1, hits give low values 1 | locus YBL061C, strain skt5, hits give low values 1 | locus YBR009C, strain hhf1, hits give low values 0.995 | locus YBR021W, strain FUR4, hits give low values 0.982 | locus YBR023C, strain chs3, hits give low values 1.01 | locus YBR171W, strain sec66, hits give low values 1.02 | locus YBR229C, strain ROT2, hits give low values 0.974 | locus YBR231C, strain swc5, hits give low values 1.01 | locus YBR279W, strain paf1, hits give low values 0.993 | locus YCL011C, strain gbp2, hits give low values 1.01 | locus YCL016C, strain dcc1, hits give low values 0.994 | locus YCL029C, strain bik1, hits give low values 1 | locus YCL061C, strain MRC1, hits give low values 0.993 | locus YCL069W, strain vba3, hits give low values 1 | locus YCR088W, strain abp1, hits give low values 1.01 | locus YDL005C, strain med2, hits give low values 1.01 | locus YDL035C, strain GPR1, hits give low values 0.937 | locus YDL040C, strain nat1, hits give low values 0.989 | locus YDL074C, strain BRE1, hits give low values 0.916 | locus YDL101C, strain DUN1, hits give low values 0.96 | locus YDL185W, strain tfp1, hits give low values 0.994 | locus YDL192W, strain arf1, hits give low values 0.956 | locus YDR001C, strain nth1, hits give low values 1.01 | locus YDR069C, strain doa4, hits give low values 1.01 | locus YDR101C, strain arx1, hits give low values 0.977 | locus YDR137W, strain rgp1, hits give low values 0.961 | locus YDR159W, strain sac3, hits give low values 1.03 | locus YDR195W, strain ref2 1.01 | locus YDR297W, strain sur2, hits give low values 0.996 | locus YDR318W, strain mcm21, hits give low values 0.953 | locus YDR334W, strain swr1, hits give low values 1.01 | locus YDR335W, strain msn5, hits give low values 0.999 | locus YDR388W, hits give low values 0.991 | locus YDR392W, strain spt3, hits give low values 0.917 | locus YDR502C, strain sam2, hits give low values 0.95 | locus YEL003W, strain gim4, hits give low values 0.982 | locus YEL037C, strain rad23, hits give low values 1.01 | locus YEL061C, strain CIN8 (second series), hits give low values 1.01 | locus YEL061C, strain CIN8, hits give low values 0.974 | locus YER015W, strain faa2, hits give low values 0.996 | locus YER016W, strain bim1, hits give low values 1 | locus YER110C, hits give low values 0.98 | locus YER111C, strain swi4, hits give low values 1 | locus YER155C, strain BEM2 (second series), hits give low values 0.895 | locus YER155C, strain BEM2, hits give low values 1.01 | locus YER167W, strain BCK2, hits give low values 0.947 | locus YFR010W, strain ubp6, hits give low values 1 | locus YGL078C, strain dbp3, hits give low values 0.995 | locus YGL167C, strain pmr1, hits give low values 1.01 | locus YGL173C, strain kem1, hits give low values 1 | locus YGL227W, strain vid30, hits give low values 1.01 | locus YGL240W, strain doc1, hits give low values 0.964 | locus YGL248W, strain PDE1, hits give low values 0.907 | locus YGL253W, strain hxk2, hits give low values 1.02 | locus YGR135W, strain pre9, hits give low values 0.931 | locus YGR252W, strain gcn5, hits give low values 0.952 | locus YHR013C, strain ard1, hits give low values 1.04 | locus YHR027C, strain rpn1, hits give low values 1.01 | locus YHR030C, strain SLT2, hits give low values 0.984 and 1.06 | locus YHR079C, strain IRE1 (second series), hits give low values 0.98 | locus YHR079C, strain IRE1, hits give low values 1.02 | locus YHR094C, strain hxt1, hits give low values 0.993 | locus YHR129C, strain ARP1, hits give low values 0.957 | locus YHR142W, strain chs7, hits give low values 1.01 | locus YHR200W, strain rpn10, hits give low values 0.963 | locus YIL066C, strain RNR3, hits give low values 0.875 | locus YIL073C, strain SPO22, hits give low values 0.916 | locus YIL125W, strain kgd1, hits give low values 0.998 | locus YIR030C, strain dcg1, hits give low values 0.972 | locus YJL092W, strain hpr5, hits give low values 1.01 | locus YJL095W, strain BCK1 (second series), hits give low values 1.01 | locus YJL095W, strain BCK1, hits give low values 0.891 and 1.06 | locus YJL115W, strain asf1, hits give low values 1.01 | locus YJL129C, strain trk1, hits give low values 1.04 | locus YJL134W, strain LCB3, hits give low values 0.99 | locus YJL154C, strain vps35, hits give low values 0.997 | locus YJL164C, strain tpk1, hits give low values 0.984 | locus YJL166W, strain qcr8, hits give low values 0.991 | locus YJL168C, strain set2, hits give low values 0.992 | locus YJL187C, strain SWE1 (second series), hits give low values 0.937 | locus YJL187C, strain SWE1, hits give low values 1 | locus YJR043C, strain POL32, hits give low values 0.889 | locus YJR066W, strain TOR1, hits give low values 1 | locus YJR075W, strain HOC1, hits give low values 0.929 | locus YKL009W, strain mrt4, hits give low values 0.956 | locus YKL068W, hits give low values 1.05 | locus YKL085W, strain MDH1 (second series), hits give low values 0.978 | locus YKL085W, strain MDH1, hits give low values 0.978 | locus YKL160W, strain elf1, hits give low values 0.987 | locus YKR026C, strain gcn3, hits give low values 1.01 | locus YKR091W, strain srl3, hits give low values 1.01 | locus YLL001W, strain dnm1, hits give low values 0.978 | locus YLL026W, hits give low values 1 | locus YLL041C, strain sdh2, hits give low values 1.01 | locus YLR027C, strain aat2, hits give low values 1.01 | locus YLR058C, strain SHM2, hits give low values 0.958 | locus YLR102C, strain apc9, hits give low values 0.978 | locus YLR113W, strain HOG1, hits give low values 1.02 | locus YLR221C, strain rsa3, hits give low values 0.992 | locus YLR258W, strain gsy2, hits give low values 1.01 | locus YLR262C, strain YPT6 (second series), hits give low values 0.969 | locus YLR268W, strain sec22, hits give low values 0.925 | locus YLR320W, strain mms22, hits give low values 0.983 | locus YLR342W, strain FKS1 (second series), hits give low values 0.794 | locus YLR342W, strain FKS1, hits give low values 1.02 | locus YLR357W, strain rsc2, hits give low values 0.988 | locus YLR370C, strain arc18, hits give low values 1.01 | locus YLR371W, strain rom2, hits give low values 0.973 | locus YLR384C, strain iki3, hits give low values 1.01 | locus YML016C, strain PPZ1, hits give low values 0.976 | locus YML032C, strain rad52, hits give low values 0.965 | locus YML120C, strain ndi1, hits give low values 0.998 | locus YML124C, strain tub3, hits give low values 0.971 | locus YMR058W, strain fet3, hits give low values 1 | locus YMR078C, strain ctf18, hits give low values 0.963 | locus YMR125W, strain sto1, hits give low values 1.02 | locus YMR129W, hits give low values 1 | locus YMR205C, strain PFK2, hits give low values 0.997 | locus YMR223W, strain ubp8, hits give low values 0.971 | locus YMR231W, strain pep5, hits give low values 0.986 | locus YMR263W, strain SAP30, hits give low values 0.966 | locus YMR307W, strain GAS1, hits give low values 0.966 | locus YNL067W, strain RPL9B, hits give low values 0.943 | locus YNL071W, strain lat1, hits give low values 1.01 | locus YNL153C, strain GIM3, hits give low values 0.93 | locus YNL183C, strain NPR1, hits give low values 0.975 | locus YNL209W, strain ssb2, hits give low values 0.996 | locus YNL248C, strain rpa49, hits give low values 0.986 | locus YNL250W, strain rad50, hits give low values 1 | locus YNL271C, strain bni1, hits give low values 0.979 | locus YNL298W, strain CLA4, hits give low values 0.982 | locus YNL322C, strain KRE1 (second series), hits give low values 1.01 | locus YNL322C, strain KRE1, hits give low values 0.945 | locus YNR049C, strain mso1, hits give low values 1.02 | locus YNR052C, strain pop2, hits give low values 0.997 | locus YOL012C, strain htz1 0.678 | locus YOL147C, strain pex11, hits give low values 0.975 | locus YOR001W, strain rrp6, hits give low values 0.997 | locus YOR061W, strain CKA2, hits give low values 0.978 | locus YOR069W, strain VPS5, hits give low values 0.982 | locus YOR070C, strain gyp1, hits give low values 0.981 | locus YOR080W, strain dia2, hits give low values 1 | locus YOR083W, strain WHI5, hits give low values 0.981 | locus YOR106W, strain vam3, hits give low values 0.981 | locus YOR136W, strain idh2, hits give low values 1 | locus YOR144C, strain elg1, hits give low values 0.975 | locus YOR231W, strain MKK1, hits give low values 1.04 | locus YOR265W, strain rbl2, hits give low values 1.02 | locus YOR270C, strain vph1, hits give low values 0.973 | locus YOR290C, strain snf2, hits give low values 0.962 | locus YOR316C, strain cot1, hits give low values 0.993 | locus YPL051W, strain arl3, hits give low values 0.978 | locus YPL078C, strain atp4, hits give low values 0.968 | locus YPL106C, strain sse1, hits give low values 1.02 | locus YPL240C, strain hsp82, hits give low values 1 | locus YPL256C, strain CLN2, hits give low values 1.05 | locus YPR119W, strain clb2, hits give low values 0.975 | locus YPR141C, strain kar3, hits give low values 0.991 | locus YPR167C, strain met16, hits give low values 0.963 | strain wtn01, hits give low values 0.931
active: locus YDL134C, strain PPH21, hits give low values 0.863 | locus YDR162C, strain NBP2, hits give low values 0.778 | locus YGL086W, strain mad1, hits give low values 0.927 | locus YGR078C, strain PAC10, hits give low values 0.805 | locus YGR229C, strain SMI1, hits give low values 0.722 | locus YKR001C, strain vps1, hits give low values 0.887 | locus YLR039C, strain RIC1, hits give low values 0.64 | locus YLR262C, strain YPT6, hits give low values 0.551 | locus YLR330W, strain CHS5, hits give low values 0.882 | locus YLR418C, strain cdc73, hits give low values 0.823 | locus YNL233W, strain BNI4, hits give low values 0.815 | locus YNL307C, strain MCK1, hits give low values 0.674 | locus YOR184W, strain ser1, hits give low values 0.811 | locus YPR163C, strain tif3, hits give low values 0.849
